Our source for the INHIBITION values is ChEMBL document CHEMBL4513216, “Probing the Open Global Health Chemical Diversity Library for Multistage-Active Starting Points for Next-Generation Antimalarials” (ACS Infect Dis, 2020).

Among all 68,000 compounds or so, about 2,700 (4%) showed an effect of 50% or more. The list comes from a sample in which strong results are over-represented; it also holds similar structures and randomly drawn compounds.

This assay relates to Plasmodium berghei. The assay can be described thus: Screen against P. berghei liver stage (PbLuc), transformed with Luciferase, at 2uM. To be noted: tested at 2 uM. Type of assay: functional, HepG2.
Turning to `CC1(C)CC1(C(=O)N1CC(c2cccnc2)C1)c1ccc(F)cc1` (centres undefined), the INHIBITION worked out at 41.05%.
The figure for `CCCS(=O)(=O)N(C)C(=O)CCc1ccsc1` is 8.59%; for `Cc1ccc(NC(=O)N2CCOC(C(N)=O)C2)cc1C(F)(F)F` (centres undefined) it is 33.11%.
With `COCCNc1c(C#N)c2c(c3nncn13)CN(C)CC2` the figure was 18.59%; with `COCC(=O)NC(C)Cc1cccc(Cl)c1` (centres undefined), -20.82%; with `O=C1Nc2ccccc2CNC12CCN(CC1CC1)CC2`, 58.42%.
With `COc1cccc(-c2cc(C3CCCNC3)ccn2)c1` (centres undefined) the figure was 17.29%; with `Cc1ccc(C)c(OC(C)C(=O)NCCNc2cccnc2)c1` (centres undefined), 33.36%.
Regarding `CCC1CN(C(=O)COc2ccc(C(=O)NC3CC3)cc2)CCO1` (centres undefined), the INHIBITION came to 32.93%.
Take `CN(C)Cc1nnc(C2CCN(c3ncccc3Cl)CC2)n1C1CC1`: the INHIBITION was 84.18%.
The figure for `CCOC(=O)CC(C)Nc1nc(C(C)(C)C)nc2c1cnn2C` (centres undefined) is -70.6%.
`COc1ccnc(N2CCC(=O)N(CC3CC3)C(C(C)C)C2)n1` (centres undefined): the INHIBITION is -61.87%.
`COC(=O)c1ccc(NCc2csc(C)n2)cc1Cl`: the INHIBITION is listed as -37.11%.
On to `NC(=O)NC1CCN(Cc2ccc3c(c2)CCC3)CC1`, for which the INHIBITION is 30.42%.
With `COc1ccc(F)cc1CN1CCN(Cc2nccn2C)C(C)C1` (centres undefined) the figure was -49.85%; with `Cc1noc(C)c1CNS(=O)(=O)N(C)Cc1ccccc1Br`, -45.67%.
With `COc1ccc(-c2noc([C@@H]3C[C@@H](O)CN3C3CCOCC3)n2)cc1` the figure was 38.62%; with `Fc1ccccc1Sc1ccccc1CNC1=NCCN1`, -39.75%; with `CC1CCc2nc(NS(=O)(=O)c3cnn(C)c3)sc2C1` (centres undefined), 54.52%.
With `CCn1nc(C)c(CNC(=O)NCC(C)(O)c2ccc(C)o2)c1C` (centres undefined) the figure was -109.32%.
As to `CNC(=O)c1cn[nH]c1C1(C)CCCN(Cc2ccccn2)C1` (centres undefined), the INHIBITION is on record as 19.47%.
With `CC(Cn1ccnc1)NC(=O)NCCc1ccc2c(c1)OCCO2` (centres undefined) the figure was -14.3%; with `Cc1ccsc1C(=O)N1CCCN(Cc2cscn2)CC1`, 29.12%; with `CC(=O)N1CC[C@H]2OCC[C@@]2(C(=O)NCc2cnc(C)cn2)C1`, -41.74%.
With `CC(O)CN1CCC(CN(C)Cc2cc(F)cc3cccnc23)CC1` (centres undefined) the figure was -0.44%; with `Fc1ccc(NCc2ncc[nH]2)cc1Br`, 56.21%.
With `Cn1cc(Br)c(=O)c(NS(=O)(=O)c2ccc(Cl)cc2)c1` the figure was 4.67%; with `O=S(=O)(NC1=NCN(CCc2cccs2)CN1)c1ccc(Br)cc1`, 50.67%; with `Nc1cc2c(nn1)CCN(C(=O)c1csc(-c3ccccc3)n1)C2`, 29.13%.
With `CNC(=O)[C@@H]1COC[C@H]2CN(C(=O)c3ccc(OC)cc3)C[C@H]21`, the INHIBITION amounted to 51.36%.
With `N#Cc1ccc(OC2CCN(CC(=O)NCC3CCCO3)CC2)cc1` (centres undefined) the figure was -27.4%; with `CNC(=O)C1CCC(NC(=O)c2cc(C3CC3)n(C(C)(C)C)n2)CC1` (centres undefined), 37%; with `Cc1cc(C(F)(F)F)nc(CNc2cc(C)nc3cc(C)nn23)n1`, -15.4%.
Take `COc1cccc(C2(C(=O)NC3CCc4nccn4C3)CCCC2)c1` (centres undefined): the INHIBITION is recorded as -5.74%.
Take `CN(Cc1nc(-c2ccco2)no1)C1CCCN(c2cccnn2)C1` (centres undefined): the INHIBITION is given as 22.1%.
Take `CN(C(=O)c1cccn1C)C1CCC(NC(=O)OC(C)(C)C)CC1` (centres undefined): the INHIBITION is given as 62.51%.
The figure for `COCCN(CC(F)F)c1cc(COC)nc2ncnn12` is 69.52%; for `Cc1cc(C)cc(CCC(=O)N(C)CCc2cn[nH]c2)c1` it is -4.26%.
With `Cc1cnc(CN2CCCC2c2noc(C(C)C)n2)cn1` (centres undefined) the figure was 13.86%; with `N#Cc1csc(CNCCOc2ccc(Cl)cn2)c1`, 10.91%.
As for `O=C1NC[C@@]2(C(=O)O)CN(Cc3cccc(Oc4ccccc4)c3)C[C@@H]12`, the INHIBITION is given as 24.55%.
With `Cc1cc(F)ccc1C(=O)N1C[C@@H]2COC[C@]2(COCC2CC2)C1` the figure was 65.38%; with `NC(=O)c1cccc(CC2CCN(C(=O)CO)C2)c1` (centres undefined), -5.6%.
The figure for `Cc1nc(CN2CCC(O)(c3ccccc3F)CC2)c2ccccn12` is 15.55%.
With `N#Cc1ncn(CCC(=O)Nc2ccc(F)c(F)c2)n1`, the INHIBITION was 57.92%.
With `CC(C)C(=O)N1CC[C@H]2N(C)CC[C@@]2(C(=O)Nc2ccccc2)CC1` the figure was 17.69%; with `O=C(COCC(=O)N1CCCCCC1)NCc1cccc(Br)c1`, 50.97%.
The figure for `COCc1cc(N2C[C@@H](C)[C@](O)(C3CC3)C2)ncn1` is 8.09%.
With `Cc1cc(C)c(CNC(=O)C2COc3ccccc3C2)c(=O)[nH]1` (centres undefined) the figure was -68.78%; with `Cc1ccc(N(C)S(=O)(=O)c2cc(C(=O)O)cs2)cc1`, -29.54%; with `Cc1cccc(-c2nccnc2C2CCN(C)CC2)c1C`, -25.17%.
For the compound `Cc1csc(NC(=O)CN(C)CC2CCCN2c2cccnn2)n1` (centres undefined), the INHIBITION is listed as 9.17%.
The figure for `Cc1ccc(CN2CCC3(CCC(=O)N3CC(=O)N(C)C)CC2)s1` is 22.71%.
With `CCS(=O)(=O)c1ccc(N2CCC(NC(=O)NC(C)CO)CC2)cc1` (centres undefined) the figure was 7.85%.
